Among the data in PubChem BioAssay AID624298 (National Center for Advancing Translational Sciences (NCATS), 2012) are Potency values, retold here.

Results filed as inconclusive are left out. Entries that show only a call come without a potency. Activity calls are given as the source filed them. Calls follow the shape of the dose curve; as a rule, active = well fitted activation curve with a large enough effect; inconclusive = small, poorly fitted or top-dose-only effect; inactive = no such curve, though single readings can be large or run the other way.

The nature of the test: Activators of T cell receptors: Hit Validation. Particulars: primary human leukocytes, cytokine release by HTRF, 48 h, TCR-stimulated with anti-CD3 beads; series mostly up to 46.1 µM. In outline: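 Primary human leukocytes incubated 48 hr with anti-CD3 beads plus compound, without co-stimulation. Secreted IL-2 quantified by HTRF (europium cryptate donor, d2 acceptor, 665 nm emission).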
In the case of `CC1CCCC(C)N1C(=O)COC(=O)C12CC3CC(CC(Cl)(C3)C1)C2` (stereo not drawn), the Potency result was “inactive”.
In the case of `Cc1ccc(NC2=CC(=O)C(=O)c3ccccc32)c(C)c1` it was “inactive”; in that of `CCOC(=O)c1c(C)[nH]c(C(=O)OCC(=O)Nc2ccccc2)c1C`, “inactive”; in that of `CCOC(=O)c1ncn2c1[C@@H]1CCNC1C(=O)c1cc(OC)ccc1-2` (stereo partly drawn), “inactive”.
As to `COc1ccc(C(=O)c2sc3nc(C)cc(-c4cccs4)c3c2N)cc1OC`, the Potency result is “inactive”.
On to `CCCCN1CCC(COC(=O)c2cc(Cl)c(N)c3c2OCCO3)CC1`, for which the Potency result was “inactive”.
The result for `CC(C)(C)CC(=O)N1CCN(c2ccc(S(=O)(=O)N3CCOCC3)cc2[N+](=O)[O-])CC1` reads “inactive”.
In the case of `CN(CC(=O)Nc1ccc(N2CCOCC2)cc1)C(=O)c1ccc(CS(C)(=O)=O)cc1` it was “inactive”.
The result for `CCCn1c(-c2ccccc2)nc2c(=O)n(C)c(=O)[nH]c21` reads “inactive”.
With `Cc1[nH]c2ccccc2c1C(=O)CSc1nnc(C2CC2)o1`, the Potency entry is “inactive”.
On to `COc1ccc(NC(=O)C2CC(=O)N(Cc3ccco3)C2)cc1Cl` (stereo not drawn), for which the Potency entry is “inactive”.
In the case of `CC1(C)Cc2cccc(OCC(=O)NCc3ccc(F)cc3)c2O1` it was “inactive”; in that of `CC(=O)Nc1ccc(NC(=O)C(C)OC(=O)c2c(NC(C)=O)sc(C)c2C)cc1` (stereo not drawn), “inactive”.
As to `O=S(=O)(c1ccc(=S)[nH]c1)N1CCCCCC1`, the Potency result is “inactive”.
With `O=C(NCCCNCc1ccccc1)/C(=N\O)c1ccccc1`, the Potency entry is “inactive”.
For `COc1ccc(-n2c(=O)[nH]cc(C(=O)Nc3ccc4c(c3)OCO4)c2=O)cc1OC`, the Potency entry is “inactive”.
Consider `O=S(=O)(Nc1cc(Cl)ccc1-n1cncn1)c1ccc(F)cc1`, for which the Potency result was “inactive”.
With `CN(C)c1cccc(C(=O)N(Cc2ccccc2)Cc2ccccc2)c1`, the Potency entry is “inactive”.
